The values below come from PubChem BioAssay AID485364 (National Center for Advancing Translational Sciences (NCATS), 2010).

About 11,000 (3.1%) of roughly 360,000 compounds were called active. Inconclusive results (about 4%) are left out. The full list was thinned out, with actives kept by preference. Unmarked numbers belong to inactive results. Calls follow the shape of the dose curve; as a rule, active = well fitted inhibition curve with a large enough effect; inconclusive = small, poorly fitted or top-dose-only effect; inactive = no such curve, though single readings can be large or run the other way.
% is scaled to controls: 0 for no effect and ±100 for the full control effect; potency is read from the fitted curve at half-maximal effect.

In this experiment the target is Schistosoma mansoni thioredoxin glutathione reductase (TGR) (UniProt Q962Y6). The experiment can be described thus: qHTS Assay for the Inhibitors of Schistosoma Mansoni Peroxiredoxins. Also: nearly all actives have a fitted effect of over 60% in size. To be noted: purified TGR, DTNB reduction, TNB absorbance 405 nm; series mostly up to 114 µM; activity change, negative = inhibition: at the top concentration. The text has this: Schistosomiasis is a major neglected tropical disease that currently affects over 200 million. It is caused by different species of flatworms, such as Schistosoma mansoni. Over the last century, drugs to treat the disease have evolved from potassium antimonyl tartrate, artemisinin, oxamniquine, to praziquantel, with praziquantel remaining the universally-used single drug of choice over the past three decades. However, transmission rates have changed little with praziquantel, and there is evidence for the development of drug resistant parasites. Because there is currently no suitable alternative therapy available, there is an urgent need to identify new targets and drugs for schistosomiasis treatment. Thioredoxin glutathione reductase (TGR), one uniquely positioned S. mansoni enzyme, has been identified as a major component of the worms' distinct and compressed antioxidant "firewall". TGR is a multifunctional enzyme that catalyzes the interconversion between reduced and oxidized forms of both glutathione (GSH) and thioredoxins, thus making it an attractive new antiparasitic target. Recently, a quantitative high-throughput screen of the NIH Molecular Libraries Small Molecule Repository (MLSMR, ~71K at the time of the screen in 2007) was performed using an assay that targeted both TGR and peroxiredoxin2 (Prx2, an H2O2-reducing enzymatic component of the S. mansoni redox "firewall") by following the decrease of NADPH fluorescence. […] Additional mechanistic link between exogenous NO donation and parasitic injury for the oxadiazole-2-oxide class of compounds was also expanded and better defined. Although the screen addressed both TGR and Prx2, the assay required post-screen target deconvolution for further characterization of the actives. In addition, the fluorescence assay was also subject to fluorescence interference from compound library members. We have developed a 1536-well-based kinetic HTS assay to address TGR alone. The assay followed the reduction of 5, 5'-dithiobis (2-nitrobenzoic acid) (DTNB) (Ellman's reagent) by NADPH and measured the increase in absorbance at 412 nm of the reaction product, TNB. […] This assay format can be used to screen the current MLSMR collection (with >300K compounds available) to find novel TGR inhibitors. Furoxan is a good choice to serve as a positive control in the primary HTS assay.
Three microliters of reagents (100 uM NADPH and 20 nM TGR or 100 uM NADPH as no-enzyme control) were dispensed into 1,536-well black clear-bottomed plates. Compounds (23 nL) were transferred via Kalypsys pin tool equipped with 1536-pin array (10 nL slotted pins, V&P Scientific, San Diego, CA). The plates were then be incubated for 15 min at room temperature, and 1 uL aliquot of 500 uM NADPH were added, immediately followed by a 1 uL aliquot of 15 mM DTNB to start the reaction. The plate was transferred to a ViewLux high-throughput CCD imager (Perkin-Elmer, Wellesley, MA) where kinetic measurements of the TNB absorbance were acquired using a 405 excitation filter. Throughout the screen, reagent bottles and all liquid lines were made light-tight to minimize reagent degradation. All screening operations were performed on a fully integrated robotic system (Kalypsys, San Diego, CA) containing one RX-130 and two RX-90 anthropomorphic robotic arms (Staubli, Duncan, SC). Library plates were screened starting from the lowest and proceeding to the highest concentration, and a "double-dipping" step of the highest concentration was required to access higher concentrations of compounds. Vehicle-only plates, with DMSO being pin-transferred to the entire column 5-48 compound area, were inserted uniformly at the beginning and the end of each library in order to monitor for and record any shifts in the background, which can be affected by reagent dispensers or loss in enzyme activity overtime. […]
As for `COc1cccc(N=C2SC(C(=O)Nc3cccc(Cl)c3)CC(=O)N2C)c1` (stereo not given), the “activity change, negative = inhibition” value was -12.8%. Still for that read-out and setting: under `COc1ccc(-c2cc(C(F)(F)F)nc(SCC(=O)N(C)Cc3ccccc3)n2)cc1OC` stands -0.774%. `COc1ccc(CCN2C(=O)C(C)=C(C)C2=O)cc1OC`: the “activity change, negative = inhibition” value is 0.409%. For `CC1CCN(c2nc3ccc(C(=O)N4CCN(c5ccccc5)CC4)cc3s2)CC1`, the “activity change, negative = inhibition” value was 2.12%. The same measure, in the same setting: the result for `COc1cc(OC)cc(C(=O)NCCc2csc3nc(-c4ccccc4F)nn23)c1` reads 2.26%.

On to `Cc1ccc(CN2COc3cc(C)c4c(oc(=O)c5ccccc54)c3C2)cc1`, for which the “activity change, negative = inhibition” value was -6.11%. As for `CCO[C@H]1OC(C(=O)O)=C[C@@H](C2CCCCC2)[C@@H]1CCCO`, the “activity change, negative = inhibition” value is -1.63%. On the same count and under the same terms, the result for `CCCCn1c(CNC(=O)C23CC4CC(CC(C4)C2)C3)nnc1SCC(=O)Nc1ccc(C)cc1` reads -6.55%; that for `Cc1cccc(Cn2c(CN3CCC(C(=O)NCc4ccccc4Cl)CC3)cc3ccccc32)c1`, 11.6%; that for `COCCCNC(=O)C1CC(=O)N(CCc2ccc(F)cc2)C1` (stereo not given), -14.2%.

With `CCc1nn(CC(=O)Nc2cc(C)cc(C)c2)c(=O)c2cc3sccc3n12`, the “activity change, negative = inhibition” value was -2.35%. The same measure, in the same setting: under `Cc1ccc(Cl)cc1N1CCN(C(=O)C2CCC(CNS(=O)(=O)c3cccs3)CC2)CC1` (stereo not given) stands 0.707%; under `COc1ccc(C(=O)c2oc3ccccc3c2NC(=O)COc2cccc(C)c2)cc1`, 0.199%; under `O=C(NNS(=O)(=O)Cc1ccccc1)c1ccc([N+](=O)[O-])cc1`, 1.83%.

Take `Cc1oc(-c2ccccc2Cl)[n+]([O-])c1C`: the Potency was 31.6 µM (active).

Turning to `CCOc1cc(NC(=O)Nc2ccccc2)c(OCC)cc1NC(=O)CC`, the “activity change, negative = inhibition” value was -0.833%. Same read-out and setting: under `COc1ccc(N(C)C(=O)C2CCN(S(=O)(=O)c3cc(Br)cc4c3N(C(C)=O)CC4)CC2)cc1` stands 4.51%; under `COc1ccc(CN2CCC(n3nccc3NC(=O)CCCc3ccccc3)CC2)cc1C`, 5.46%. `CC(=O)N1CCN(CCN=CC2=C(O)CC(C)(C)CC2=O)CC1`: the Potency is 28.2 µM (active).

For the compound `COc1ccc(NC(=O)CSc2nc3ncccc3[nH]2)c(OC)c1`, the “activity change, negative = inhibition” value is 3.81%. With `Cc1ccc(-c2c3c(=O)n(C)c(=O)n(C)c3cn2-c2ccccc2O)cc1`, the “activity change, negative = inhibition” value was -26.9%. Turning to `Cc1cccc(CCNC(=O)c2ccc3c(c2)nc2n3CCC(C)C2)c1` (stereo not given), the “activity change, negative = inhibition” value was 7.13%. On the same count and under the same terms, the result for `Cc1c(C(=O)NCc2ccccc2Br)oc2ccc3c(c12)C(=O)CC(C)(C)O3` reads 1.93%; that for `CCc1cccc(NC(=O)c2cc(-c3ccccc3)n[nH]2)c1`, -7.19%; that for `COc1cccc(S(=O)(=O)NCc2ccc(C(=O)NCc3ccccn3)cc2)c1`, -21.9%. On the same count and under the same terms, the result for `CN(C)CCCn1c(-c2ccc(Cl)cc2)csc1=Nc1ccccc1` reads 9.1%; that for `COc1ccc(-c2nn(CC(=O)NC3CCCC3)c3c2cnc2ccc(F)cc23)cc1`, -3.89%; that for `COc1ccc2[nH]c(=O)c(CN(Cc3nnnn3CCc3ccccc3)CC3CCCO3)cc2c1` (stereo not given), -3.1%. Same read-out and setting: the result for `Oc1ccc(-c2nc3ccc(Cl)cn3c2Nc2ccc3c(c2)OCO3)cc1` reads -0.513%.

For the compound `C#CCOc1ccc(C2CC(=O)Nc3c2c(C)nn3-c2nc(C)cc(C)n2)cc1` (stereo not given), the “activity change, negative = inhibition” value is -14.6%. Take `COc1ccc(CCNc2nc(-c3ccc(F)cc3)cc(C(F)(F)F)n2)cc1OC`: the “activity change, negative = inhibition” value is 7.8%. `CCC1CCCCN1C(=S)Nc1ccc(C(C)=O)cc1` (stereo not given): the “activity change, negative = inhibition” value was -6.57%. For the compound `COc1cc(/C=N/Nc2ccc(C)cc2)cc(Br)c1O`, the Potency is 10 µM (active). As to `CCC(=O)N1CCc2cc(Br)cc(S(=O)(=O)Nc3ccc(C)cc3C)c21`, the “activity change, negative = inhibition” value was 6.97%.

As to `CCNC(=O)c1cc2n(n1)CCCN(Cc1ccc(C)cc1)C2=O`, the “activity change, negative = inhibition” value was 0.153%.

As to `CC1Cc2cc(/C(O)=C3\C(=O)C(=O)N(CCN4CCOCC4)C3c3ccccc3F)ccc2O1` (stereo not given), the “activity change, negative = inhibition” value is -26.7%. `COc1ccc(CNC(=O)COCc2cc(-c3cccs3)on2)cc1OC`: the “activity change, negative = inhibition” value is 8.12%.

Turning to `Cc1ccc(C)c(Nc2nnc(-c3ccc(C)c(S(=O)(=O)N4CCCCC4)c3)c3ccccc23)c1`, the “activity change, negative = inhibition” value was 4.43%.

As for `O=C(O)CC1=C(Nc2ccccc2)C(=O)N(c2ccccc2)C1c1ccc(Cl)cc1` (stereo not given), the Potency is 39.8 µM (active).

`O=C(O)C1=C[C@H](c2cccs2)C[C@H](OCCCCO)O1`: the Potency is 39.8 µM (active). On to `CCc1nc2cccnc2n1-c1ccc(CC(=O)Nc2c(C)cccc2C)cc1`, for which the “activity change, negative = inhibition” value is -0.678%.

Regarding `O=C(CCl)N(Cc1cccc([N+](=O)[O-])c1)c1cccc(Cl)c1`, the Potency is 2.51 µM (active). In the case of `CC(C)OC(=O)CN1CCN(c2ccc(Cl)cc2)CC1`, the “activity change, negative = inhibition” value was -6.1%. The same measure, in the same setting: the result for `CCCN(CCC)C(=O)C(Cc1ccccc1)NS(=O)(=O)c1ccc2c(c1)c(=O)n(C)c(=O)n2C` (stereo not given) reads -10.4%. `Cc1ccc2nc(CN3CCN(S(=O)(=O)c4ccc(C)c(C)c4)CC3)oc2c1`: the “activity change, negative = inhibition” value is -4.25%. `CCOC(=O)c1ccc(NC(=O)CCn2cnnn2)cc1`: the Potency was 89.1 µM (active). For `COc1ccc(-c2csc(NC3OC(=O)c4ccccc43)n2)cc1` (stereo not given), the Potency is 5.62 µM (active).

As for `CCOC(=O)C(=O)C1C(=O)Nc2ccccc21` (stereo not given), the Potency was 28.2 µM (active).

Regarding `O=C(/C=C/c1ccc(Cl)cc1Cl)c1cccnc1`, the Potency is 8.91 µM (active).

On to `COc1ccc(NC(=O)C2CCCN(S(=O)(=O)c3cccc4nonc34)C2)cc1Cl` (stereo not given), for which the “activity change, negative = inhibition” value was -0.832%.
